SARS PLpro yeast – qHTS of Yeast-based Assay for SARS-CoV PLP; S. cerevisiae expressing SARS-CoV PLpro, growth rescue; AID 485353, 2010; Potency, µM (series often up to 32.9 µM), usual class: activators; 330,000 compounds, 0.19% hits; further: nearly all actives have a fitted effect of over 55% in size
Cycloheximide cs – Cycloheximide Counterscreen for Small Molecule Inhibitors of Shiga Toxin; cell reporter, cycloheximide protein synthesis inhibition counterscreen; max response, %; 300,000 compounds, 12% hits; in the data active means max response mostly above about 13%, no sharp cut-off; inactive means mostly below about 14%; further: read at 38.3 µM for the half of the compounds with a filed dose
Shiga inhibitor – A qHTS for Small Molecule Inhibitors of Shiga Toxin. Vero cells, Shiga toxin protein synthesis inhibition reporter. inhibition, % at 38.7 µM. 290,000 compounds, 9.2% hits. AID 2315, 2010; in the data active means inhibition mostly above about 28%, no sharp cut-off; inactive means mostly below about 43%
Pf growth 48h – Primary qHTS for delayed death inhibitors of the malarial parasite plastid, 48 hour incubation; AID 504832, 2011; 310,000 compounds, 5.9% hits; P. falciparum luciferase growth in erythrocytes, 48 h; Potency, µM (doses to about 28.7 µM), hits mostly inhibitors; active means well fitted inhibition curve with a large enough effect; inconclusive means small, poorly fitted or top-dose-only effect, or another doubt; inactive means no such curve, though single readings can be large or run the other way
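Firefly luciferase activity from engineered P. falciparum reports growth; inhibitors lower the luminescent signal. Cultures contained 2% hematocrit erythrocytes at 0.1% final parasitemia.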
NS1 inh – qHTS Assay for Inhibitors of Influenza NS1 Protein Function; Potency, µM (titrated, usually from 46.1 µM); 270,000 compounds, 0.4% hits; AID 2326, 2010; further: actives are rising curves; nearly all actives have a fitted effect of over 50% in size
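A cell-based growth assay was used: compounds that relieve NS1-induced slow growth of budding yeast raise OD600. Assay medium was yeast nitrogen base with ammonium sulphate and -URA supplement, pH 6.0, with 2% galactose.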
Pf growth 96h – Primary qHTS for delayed death inhibitors of the malarial parasite plastid, 96 hour incubation. P. falciparum luciferase reporter growth, 96 h. Potency, µM (doses to about 28.7 µM), actives largely listed as inhibitors. 320,000 compounds, 6.9% hits. AID 504834, 2011; active means well fitted inhibition curve with a large enough effect; inconclusive means small, poorly fitted or top-dose-only effect, or another doubt; inactive means no such curve, though single readings can be large or run the other way
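Two-generation exposure (96 h) targets delayed-death phenotype. Reporter parasites carrying integrated firefly luciferase, in red cells at 2% hematocrit and 0.05% parasitemia final, kept at 37 C, 5% CO2; luminescence loss indicates inhibition.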
Large screens that a line does not name were inactive; ! = a repeat was not active. Sampled rows, rich in hits. Any-hit rate of the full collection: about 21%. Unless noted, the call rests on the fitted dose curve.

CSc1ccc(C(=O)C2CCCN(C(=O)c3cccnc3SC)C2)cc1 (stereo not given)	Pf growth 48h inconclusive
Cc1ccc(NC(=O)c2cc(C(C)(C)C)nn2Cc2ccccc2)cc1	Cycloheximide cs 12, Pf growth 48h 8.3µM, Pf growth 96h 9.3µM
Cc1cc(C)nc(N2CCC(C(=O)NCc3ccccc3)CC2)n1	Pf growth 96h inconclusive
Cc1cc(C)nc(N2CCC(C(=O)Nc3ccc(Oc4ccccc4)cc3)CC2)n1	Pf growth 96h 11.7µM
O=C1[C@H]2[C@@H](c3ccc(F)cc3)N3C(=O)N(c4cccc(F)c4)C(=O)[C@@]3(Cc3ccc(Cl)cc3)[C@H]2C(=O)N1C1CCCCC1	Pf growth 48h 14.7µM, Pf growth 96h 8.28µM (no result: Cycloheximide cs, Shiga inhibitor, NS1 inh)
CCOc1ccc(CCNC(=O)COC(=O)CSc2ccc(C)cc2)cc1OCC	Pf growth 48h inconclusive, Pf growth 96h inconclusive (no result: Cycloheximide cs, Shiga inhibitor, NS1 inh)
CCOC(=O)C1CCN(C(=O)CSc2cc(=O)n(CC)c3ccccc23)CC1	Pf growth 96h 0.0033µM
Cn1c(=O)nc2n(Cc3ccccc3)c3cccc(Cl)c3cc-2c1=O	Pf growth 96h inconclusive
O=C(Cn1ncn2c(cc3sccc32)c1=O)NC1CCCC1	Pf growth 96h 8.3µM
O=C(Nc1cc(C(F)(F)F)ccc1N1CCOCC1)C1Cc2ccccc2CN1C(=O)c1ccco1 (stereo not given)	Pf growth 48h inconclusive
Cc1ccc2cc(CCNC(=O)c3cccs3)c(=O)[nH]c2c1	Cycloheximide cs 25
O=C(NCC(O)c1ccccc1)c1ccccc1 (stereo not given)	Cycloheximide cs 32, Shiga inhibitor 60
COc1ccc(CN2CCC(C(=O)Nc3ccc(Oc4cccnc4)cc3)CC2)c(C)c1C	Pf growth 48h 7.38µM
COC(=O)[C@H](CC(C)C)NC(=O)Nc1ccc2c(c1)OCCO2	Cycloheximide cs 33, Shiga inhibitor 93, Pf growth 96h inconclusive
O=c1c2[nH]c3ccccc3c2ncn1Cc1ccco1	none
COc1ccc(/C=C/C(=O)CCC(=O)O)cc1	Cycloheximide cs 32.0, Shiga inhibitor 56.3
Cc1ccc2c(c1)Cc1c(C(=O)NN3CCCCC3)nn(-c3ccc(Cl)cc3Cl)c1-2	none (no result: SARS PLpro yeast, Pf growth 48h, NS1 inh, Pf growth 96h)
O=c1c2c3c(sc2nc2n1N=C(c1cccs1)CS2)CCCC3	Cycloheximide cs 19, Shiga inhibitor 73
COc1cccc(-n2c(CN3CCN(Cc4ccccc4)CC3)nc3ccc([N+](=O)[O-])cc3c2=O)c1	Pf growth 48h 11.7µM
O=C(N/N=C/c1sc(=O)n(-c2ccccc2)c1Cl)c1ccncc1	Cycloheximide cs 20, Shiga inhibitor 67, Pf growth 48h inconclusive, Pf growth 96h inconclusive
NC1=NC2=C(CCCC2)C2(CCCCC2)S1	Pf growth 48h 13.1µM
O=S(=O)(c1ccc(F)cc1)c1nc(-c2ccco2)oc1Nc1ccccc1	Cycloheximide cs 49.9, Shiga inhibitor 113.7, Pf growth 96h inconclusive
Cc1ccc(Cl)c(NC(=O)COC(=O)c2nn(C)c(=O)c3ccccc23)c1Cl	none (no result: Cycloheximide cs, Shiga inhibitor, NS1 inh)
COc1cc2cc(CN(Cc3cccs3)C(=S)Nc3ccccc3)c(=O)[nH]c2cc1OC	Pf growth 48h 11.7µM
Cn1cccc1C(=O)OCC(=O)Nc1sccc1C#N	none (no result: Cycloheximide cs, Shiga inhibitor, Pf growth 48h, NS1 inh, Pf growth 96h)
COc1ccc(C2=Nn3c(nnc3-c3ccccc3OC)SC2)cc1OC	Pf growth 48h 10µM, Pf growth 96h 3.7µM!
FC(F)(F)c1cccc(NC(=S)NNC(=S)Nc2cccc(C(F)(F)F)c2)c1	Pf growth 48h inconclusive, Pf growth 96h inconclusive
Cc1ccc(S(=O)(=O)N(C)C)cc1NC(=O)C(C)OC(=O)C1CCCC1 (stereo not given)	none (no result: Cycloheximide cs, Shiga inhibitor, NS1 inh)
Cc1cc(-n2cnnn2)cc(C)c1S(=O)(=O)N(C)c1ccccc1	Pf growth 48h inconclusive
CC(=O)Nc1ccc(C)c(NS(=O)(=O)c2cccc(C(F)(F)F)c2)c1	Pf growth 48h 1.9µM, Pf growth 96h 3.7µM
Cc1cc(=O)oc2cc(NC(=O)C(CCCN=C(N)N)NC(=O)OCc3ccccc3)ccc12 (stereo not given)	Pf growth 48h inconclusive
O=C(CSc1ccc(-c2ccco2)nn1)N1CCCCCC1	Shiga inhibitor 51.1 (no result: NS1 inh)
COc1ccc(/C(O)=C2/C(=O)C(=O)N(CCCN(C)C)C2c2cccc(Cl)c2)cc1OC (stereo not given)	none
Cc1ccccc1-n1ncc2c1CC(C)(C)CC2NC(=O)c1cn[nH]c1C (stereo not given)	Pf growth 96h inconclusive
N/C(=N\OC(=O)c1ccc2ccccc2c1)c1cccc([N+](=O)[O-])c1	Cycloheximide cs 39, Shiga inhibitor active, Pf growth 96h inconclusive
Cc1ccc(S(=O)(=O)N(C)C)cc1NC(=O)C1CCCN(C(=O)c2ccc(Cl)cc2)C1 (stereo not given)	Pf growth 48h 7.4µM, Pf growth 96h 4.7µM (no result: Cycloheximide cs, Shiga inhibitor, NS1 inh)
CCCOc1ccc(C2C(C(=O)/C=C/c3ccco3)=C(O)C(=O)N2CCN2CCOCC2)cc1OC (stereo not given)	none (no result: NS1 inh)
Cc1ccc2c(c1)N(CC(=O)NCc1cccs1)C(=O)C(C)O2 (stereo not given)	none
COc1ccc(-c2nc3ccccc3c(=O)n2-c2c(C)n(C)n(-c3ccccc3)c2=O)cc1	none
O=C(c1cc(-c2ccc(Br)cc2)on1)N1CCc2ccccc2C1	none
Cc1cc2c(cc1Cl)C(c1ccc3c(c1)OCO3)CC(=O)O2 (stereo not given)	none (no result: SARS PLpro yeast, Pf growth 48h, NS1 inh, Pf growth 96h)
COC(=O)C1=C(c2cccc(C#N)c2)C[C@@H]2CC[C@H]1N2C(=O)NCC1CC1	none (no result: Cycloheximide cs, Shiga inhibitor, NS1 inh)
Cc1cccc(OCCn2c(=O)sc3ccccc32)c1	Cycloheximide cs 35.8, Shiga inhibitor 79.1
CCNC(=O)COC(=O)c1cc(-c2ccccc2)nn1-c1ccccc1	none (no result: NS1 inh)
CC1(C)OC[C@@H]2O[C@H](n3cnc4c(N)nc(Cl)nc43)[C@@H](OS(C)(=O)=O)[C@@H]2O1	none (no result: SARS PLpro yeast, Cycloheximide cs, Shiga inhibitor, Pf growth 48h, Pf growth 96h)
COc1cccc(CNCC(O)(c2ccc(Cl)cc2)c2ccc(Cl)cc2)c1	Pf growth 48h 6.57µM, Pf growth 96h 1.31µM
COc1ccc(OC)c(N(CC(=O)N2CCc3ccccc3C2)S(C)(=O)=O)c1	Pf growth 96h inconclusive
CC1CCCC(NC(=O)COC(=O)CN2C(=O)C3CCCCC3C2=O)C1C (stereo not given)	Pf growth 96h inconclusive
CCOC(=O)c1c(NC(=O)c2ccc(S(=O)(=O)N3CCOCC3)cc2)sc2c1CCN(C)C2	Pf growth 48h 12µM, Pf growth 96h inconclusive
O=c1cc(-c2ccccc2)oc2ccccc12	none (no result: Cycloheximide cs, Shiga inhibitor, NS1 inh)
N#C/C(=C/c1cccc([N+](=O)[O-])c1)C(=O)Nc1ccccc1O	Cycloheximide cs 13
COc1ccccc1CNc1ccc(Br)cn1	Cycloheximide cs 50.3, Shiga inhibitor 99.0, Pf growth 96h inconclusive

Assay outcomes as filed in PubChem BioAssay.
